A selection: hits, their analogues and other compounds. The true share with any hit is near 12%.
Sfp PPTase inh – inhibitors of Bacillus subtilis Sfp phosphopantetheinyl transferase; actives 3.5% (n = 310,000); Potency, µM, most hits filed as inhibitors; Q9F4F7; Biochemical Sfp PPTase activity, qHTS;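 further: the enzyme is Sfp with the accession as filed and its product quenches rhodamine fluorescence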
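Sfp 15 nM + cpd, 15 min RT; start w/ rhodamine-CoA 5 uM, BHQ-2-YbbR 12.5 uM (final); 50 mM Hepes pH 7.6, 10 mM MgCl2, 0.01% NP-40, 0.01% BSA; read 525/598 nm at 0 and 30 min.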
BAZ2B block – BAZ2B (human) inhibition; Potency, µM (highest dose often 114 µM), most hits filed as inhibitors; AlphaScreen BAZ2B-H3K14Ac peptide displacement; actives 4.4% (n = 360,000); Q9UIF8; AID 504333; further: nearly all actives have a fitted effect of over 60% in size
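Protein-peptide AlphaScreen: BAZ2B 50 nM, b-H3K14Ac 50 nM, 1x PBS pH 7.4 + 0.01% Tween-20. Preincubation 30 min RT; cpd 30 min RT (top 110 uM); beads 20 min RT, light-protected.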
HP1b binding inh – blocks HP1-beta chromodomain binding to methylated histone tails; P83916; AlphaScreen HP1-beta / biotin-H3K9me3 peptide binding; Potency, µM (series often up to 114 µM), hits mostly inhibitors; actives 0.56% (n = 390,000); further: nearly all actives have a fitted effect of over 70% in size
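HP1-beta protein (50 nM final) preincubated 30 min at room temperature with biotinylated H3(1-18)K9me3 peptide (50 nM) in PBS pH 7.4, 0.01% Tween-20, then compound added for 30 min. AlphaScreen streptavidin donor/nickel chelate acceptor beads (10 ug/mL final), 30 min dark, luminescence read.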
G9a inh – G9a (human) methyltransferase inhibition; Potency, µM (series often up to 102 µM), usual class: inhibitors; AID 504332; actives 8.8% (n = 350,000); G9a H3K9 monomethylation, AlphaScreen, 2 h; Q96KQ7; further: nearly all actives have a fitted effect of over 75% in size
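Readings reflect AlphaScreen signal from monomethyl-H3K9 antibody detection. HMT at 20 nM; substrate b-H3K9 500 nM; cofactor SAM 20 uM; 2 h RT reaction; compounds tested as titrations in qHTS with 15 min preincubation.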
PLK1 PBD block – inhibitors of human PLK1 polo-box domain binding | P53350 | Plk1 PBD binding of FITC phosphopeptide, fluorescence polarization | Potency, µM, most hits filed as inhibitors | actives 2.8% (n = 360,000); further: series mostly up to about 57 µM; nearly all actives have a fitted effect of over 65% in size
Target sequence (P53350 whole entry, looked up, the tested form may be a part): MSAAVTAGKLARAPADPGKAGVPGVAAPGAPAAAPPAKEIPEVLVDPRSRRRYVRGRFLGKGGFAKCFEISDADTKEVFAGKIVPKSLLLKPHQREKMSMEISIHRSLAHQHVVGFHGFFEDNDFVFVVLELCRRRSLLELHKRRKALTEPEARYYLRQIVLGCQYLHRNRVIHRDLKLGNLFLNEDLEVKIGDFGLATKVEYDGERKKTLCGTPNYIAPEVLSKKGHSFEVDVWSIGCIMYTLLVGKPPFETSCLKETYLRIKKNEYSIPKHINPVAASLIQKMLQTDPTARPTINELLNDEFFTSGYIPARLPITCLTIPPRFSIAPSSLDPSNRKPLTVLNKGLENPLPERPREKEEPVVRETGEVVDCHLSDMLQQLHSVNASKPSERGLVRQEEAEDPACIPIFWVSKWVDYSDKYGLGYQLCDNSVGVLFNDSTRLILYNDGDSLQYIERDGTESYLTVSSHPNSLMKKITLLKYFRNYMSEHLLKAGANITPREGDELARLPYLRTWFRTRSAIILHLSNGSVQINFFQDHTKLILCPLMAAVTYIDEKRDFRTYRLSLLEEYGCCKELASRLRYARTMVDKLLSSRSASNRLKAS
JMJD2A Tudor – inhibitors of human JMJD2A Tudor domain; O75164; AlphaScreen JMJD2A-Tudor / H3K4me3 peptide binding; Potency, µM (series often up to 114 µM), most hits filed as inhibitors; actives 4.4% (n = 390,000); AID 504339; further: nearly all actives have a fitted effect of over 50% in size
Hits are given with their value; . = inactive; ? = inconclusive; / = not tested or not shown; [ ] = remark or other dose. The call rests on the fitted dose curve; in most records, active means well fitted curve in the direction sought with a large enough effect; inconclusive means small, poorly fitted or top-dose-only effect, or another doubt; inactive means no such curve, though single readings can be large; an effect the other way counts as inactive or inconclusive.

SMILES | Sfp PPTase inh | BAZ2B block | HP1b binding inh | G9a inh | PLK1 PBD block | JMJD2A Tudor
O=C1C(NS(=O)(=O)c2cccs2)=C(N2CCN(Cc3ccccc3)CC2)C(=O)c2ccccc21 | . | 13µM | 16µM | 13µM | . | 14µM
NC(=O)COC(=O)c1ccc2c(c1)S(=O)(=O)c1ccccc1C2=O | . | . | . | . | . | .
C#CCOCCOCCOCCNc1nc(N2CCN(C(=O)CCCCCCCCCCNC(=O)Cn3cc(C[C@@H](C)O)nn3)CC2)nc(N2CCN(C(=O)CCCCCCCCCCNC(=O)[C@H](CCCN=C(N)N)n3cc(C[C@@H](C)CC)nn3)CC2)n1 | / | ? | ? | .[2.33 µM] | . | 45µM
COc1cccc(-n2nnnc2SCC(=O)NCCc2ccc(OC)c(OC)c2)c1 | . | . | . | . | ? | .
CC(C)c1ccc(Nc2sc(C(=O)c3ccccc3)c(N)c2S(=O)(=O)c2ccccc2)cc1 | / | ? | . | . | / | ?
COc1ccc(-n2nc(C(=O)NCCCN3CCOCC3)c3ccccc3c2=O)c(OC)c1 | . | . | . | . | 21µM | 56µM
Cc1cc(Br)c2c(c1)[C@](O)(c1cn(C)c3ccccc13)C(=O)N2C | / | / | / | / | . | /
O=C1c2ccccc2[C@@H]2C[C@@H](O)[C@H](Nc3cccc(C(F)(F)F)c3)CCN12 | / | / | . | / | . | .
COc1ccc(NC(=O)CSc2nc3c(c(=O)[nH]2)CCC3)cc1 | / | . | . | . | / | .
Cc1cccc(N=Nc2ccc(O)c3ncccc23)c1 | . | 8.9µM | ? | 7.1µM | . | 32µM
CNc1cc(CSC)nc(SCc2ccc(Cl)c(Cl)c2)n1 | . | . | . | 32µM | . | .
[O-]/C(=C(\C(=S)NCc1ccccc1)[n+]1ccccc1)c1ccc(Cl)s1 | . | ? | ? | 25.1µM | . | ?
O=C1C2C(C(=O)N1/N=C/c1cc(Br)cc([N+](=O)[O-])c1O)C1C=CC2C12CC2 (stereo not given) | . | ? | ? | ? | . | 79.4µM
COc1ccc(CNC(=O)Cn2c(=O)nc(-c3ccccc3)c3ccccc32)cc1OC | / | . | . | . | / | .
O=C(CSC1=NCCS1)c1ccc(Cl)cc1 | ? | / | . | . | ? | .
COc1ccc(C)cc1NC(=O)CSc1ccc(-c2sc(C)nc2C)nn1 | . | . | . | . | . | .
CCCCN(C(=O)CSCC(=O)Nc1cccc(C)c1)c1c(N)n(CCCC)c(=O)[nH]c1=O | / | . | . | 20µM | . | .
COc1ccccc1NC(C)=O | . | / | . | . | . | .[11.4 µM]
C/C(=N\NS(=O)(=O)c1ccc(Br)cc1)c1ccncc1 | . | . | . | . | 5.3µM | .
CC(C)OCCCn1c(=O)c2ccccc2n2c(-c3ccc(F)c(F)c3)nnc12 | / | 50.1µM | . | ? | / | ?
Cc1c2ccccc2cc[n+]1CCCS(=O)(=O)[O-] | . | . | . | . | . | .
CCOC(=O)C1(Cc2cccc(Cl)c2)CCCN(C(=O)c2cc(C(C)C)nn2C)C1 (stereo not given) | . | . | . | / | . | .
CC(=O)c1ccc(NC(=O)CCCN2C(=O)COc3ccc(C)cc32)cc1 | . | . | . | . | . | .
CCOc1ccccc1-n1c(SCC(=O)N(CC)CC)nnc1-c1ccccn1 | . | ? | . | . | . | .
Cc1ccc(CCNC(=O)C2CC(=O)N(CCc3ccc(C)cc3)C2)cc1 (stereo not given) | / | . | . | . | / | .
SMILES | Sfp PPTase inh | BAZ2B block | HP1b binding inh | G9a inh | PLK1 PBD block | JMJD2A Tudor
COC(=O)C(NNc1ccc(F)cc1)(NC(=O)c1ccccc1)C(F)(F)F (stereo not given) | . | . | . | 25µM | . | .
CCOC(=O)CC1=NN(c2ccccc2)C(=O)C1 | . | . | . | / | ? | .
COC(=O)C1(C)NC(c2ccccc2C)C2C(=O)N(c3ccc(F)cc3)C(=O)C21 (stereo not given) | . | . | . | . | 30µM | ?
Cc1ccc(S(=O)(=O)CNC(=S)c2cccc(Cl)c2)cc1 | . | . | . | ? | ? | .
COc1ccc(C2C(C#N)=C(N)N3C(=C2C#N)Sc2ccccc23)cc1 (stereo not given) | . | . | / | 6.3µM | / | /
NC(=O)c1ccc(NC(=O)CSc2nncn2-c2ccccc2)cc1 | . | . | . | 22µM | . | .
COc1cccc(-n2c(SCc3ccc(F)cc3)nc3c([nH]c4ccccc43)c2=O)c1 | / | . | . | . | / | .
CN(C(=O)CSc1nc(-c2ccc(C(C)(C)C)cc2)c(C#N)c(=O)[nH]1)C1CCCCC1 | . | . | . | 45µM | ? | .
CNC1CCCN(c2c(F)cc3c(=O)c(C(=O)O)cn(C4CC4)c3c2OC)C1 (stereo not given) | . | / | / | .[12.7 µM] | / | /
Cc1cc(C)n(-c2cc(O)c(-n3nc(C)cc3C)cc2O)n1 | . | . | ? | 28.2µM | . | 22.4µM
Cc1cc(NS(=O)(=O)c2ccc(NC(=O)CN3C(=O)NC(C)(c4ccccc4)C3=O)cc2)nc(C)n1 (stereo not given) | / | . | . | 14.1µM | . | .
O=S(=O)(c1cccnc1)N1CCn2cccc2C1c1ccccc1F (stereo not given) | / | ? | . | 45µM | . | .
CCOC(=O)c1cc2occc2n1CC(=O)Nc1ccc(OC)cc1OC | . | ? | . | 39.8µM | ? | ?
Nc1nc(SCc2ccccc2)ns1 | ? | . | ? | 4µM | ? | 79µM
COc1ccc(C(=O)N[C@H](C(=O)Nc2cccc(S(=O)(=O)N3CCOCC3)c2)C(C)C)cc1 | / | / | / | / | . | /
CCN(CC(=O)NC1CCS(=O)(=O)C1)C(=O)c1cc(OC)c(OC)c(OC)c1 (stereo not given) | / | . | . | .[12.7 µM] | . | .
COc1ccc(S(=O)(=O)n2[nH]c(=O)c(CCO)c2C)c([N+](=O)[O-])c1 | . | . | . | ? | 13.4µM | .
COC(=O)C1=C(C)N(Cc2ccccc2)C(=NCC(C)C)N[C@H]1c1ccc(Br)cc1 | . | ? | / | .[12.7 µM] | / | /
CC(C)CN(CC(C)C)c1ccc(/C=N/n2cnnc2)cc1[N+](=O)[O-] | . | ? | ? | ? | . | 44.7µM
O=C1c2ccccc2C(=O)C1(c1ccccc1)N1CCN(c2cccc(Cl)c2)CC1 | / | ? | . | 6.3µM | / | ?
